Screening results as filed in PubChem.
Rows were chosen to be rich in hits. Some 3.6% of all compounds tested hit in one or more screens of this group.
Sfp PPTase inh – blocks B. subtilis Sfp PPTase activity | 310,000 tested, 3.5% active | Potency, µM, for inactives: largest response in the series, negative = inhibition, most hits filed as inhibitors | Q9F4F7 | AID 1490 | Biochemical Sfp PPTase activity, qHTS;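 also: the enzyme is Sfp with the accession as filed and its product quenches rhodamine fluorescence; 0% = enzyme reaction without inhibitor and -100% = no enzyme wells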
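Compounds were incubated with enzyme (final 15 nM) for 15 min at room temperature before substrate addition started the reaction. Fluorescence at 525 nm excitation, 598 nm emission was recorded immediately and after 30 minutes.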
Epigenetic reg – epigenetic control regulation, reporter derepression; Potency, µM (doses to about 53.9 µM), without a hit: top-dose GFP activation, usual class: activators; murine LDR cells, GFP reporter derepression, 30 h; AID 1865; 280,000 tested, 0.2% active; also: % of control where 0% means no effect; nearly all actives have a fitted effect of over 60% in size
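Murine LDR cells bearing a silenced CMV-driven GFP reporter were exposed to compound for 30 h at 37 C. After PBS washes, GFP-positive cells (20-120 um objects) counted by laser-scanning microplate cytometry.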
KDM4E inh – blocks human JMJD2E demethylase activity; B2RXH2; JMJD2E catalytic domain, FDH-coupled NADH fluorescence (FDH is formaldehyde dehydrogenase); Potency, µM (top dose mostly 57.1 µM), for the others: at the top dose activity change, negative = inhibition, actives largely listed as inhibitors; 230,000 tested, 1.6% active; active = well fitted inhibition curve with a large enough effect, not every such curve was filed as active; inconclusive = small, poorly fitted or top-dose-only effect, or another doubt; inactive = no such curve, though single readings can be large or run the other way;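 also: 0% = wells with enzyme and -100% = buffer wells without enzyme; nearly all actives have a fitted effect of over 50% in size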
NPSR antagonist – antagonists of human neuropeptide S receptor cAMP signaling. Q6W5P4. AID 1461. CHO-NPSR cells, cAMP TR-FRET, antagonist mode. 220,000 tested, 1% active. Potency, µM (series often up to 38.3 µM), for inactives: at the highest dose activity change, negative = inhibition, actives largely listed as inhibitors; also: % is scaled to controls: 0 for no effect and ±100 for the full control effect; nearly all actives have a fitted effect of over 50% in size
IMPase Li cell – membrane-permeable IMPase blocker, potentiated with lithium; CHO-M1 cells, IP1 TR-FRET (IP-One), carbachol + lithium; Potency, µM (series often up to 59.4 µM), for the others: at the highest dose activity, negative = IMPase inhibition, most hits filed as inhibitors; 210,000 tested, 0.35% active; AID 1457;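 also: IP1 builds up when IMPase is blocked and the TR-FRET signal falls; plate controls were basal vehicle for no effect and high inhibitor control for full effect; nearly all actives have a fitted effect of over 50% in size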
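CHO-M1, 2000 cells/well, 16–30 h culture; cpd + low Li+, 30 min 37C; lysis with d2-IP1/Eu-anti-IP1 Ab, 10 min RT; TR-FRET 665/620 ratio and 620 channel; AC50 via Hill.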
KAT2A inh – blocks human GCN5L2 histone acetyltransferase. GCN5L2 HAT assay, ThioGlo1 CoA-SH fluorescence. AID 504327. Q92830. Potency, µM (titrated, usually from 58.9 µM), inactives show at the highest dose activity change, negative = inhibition, most hits filed as inhibitors. 390,000 tested, 0.21% active; also: % is scaled to controls: 0 for no effect and ±100 for the full control effect
Target sequence (Q92830 whole entry, looked up): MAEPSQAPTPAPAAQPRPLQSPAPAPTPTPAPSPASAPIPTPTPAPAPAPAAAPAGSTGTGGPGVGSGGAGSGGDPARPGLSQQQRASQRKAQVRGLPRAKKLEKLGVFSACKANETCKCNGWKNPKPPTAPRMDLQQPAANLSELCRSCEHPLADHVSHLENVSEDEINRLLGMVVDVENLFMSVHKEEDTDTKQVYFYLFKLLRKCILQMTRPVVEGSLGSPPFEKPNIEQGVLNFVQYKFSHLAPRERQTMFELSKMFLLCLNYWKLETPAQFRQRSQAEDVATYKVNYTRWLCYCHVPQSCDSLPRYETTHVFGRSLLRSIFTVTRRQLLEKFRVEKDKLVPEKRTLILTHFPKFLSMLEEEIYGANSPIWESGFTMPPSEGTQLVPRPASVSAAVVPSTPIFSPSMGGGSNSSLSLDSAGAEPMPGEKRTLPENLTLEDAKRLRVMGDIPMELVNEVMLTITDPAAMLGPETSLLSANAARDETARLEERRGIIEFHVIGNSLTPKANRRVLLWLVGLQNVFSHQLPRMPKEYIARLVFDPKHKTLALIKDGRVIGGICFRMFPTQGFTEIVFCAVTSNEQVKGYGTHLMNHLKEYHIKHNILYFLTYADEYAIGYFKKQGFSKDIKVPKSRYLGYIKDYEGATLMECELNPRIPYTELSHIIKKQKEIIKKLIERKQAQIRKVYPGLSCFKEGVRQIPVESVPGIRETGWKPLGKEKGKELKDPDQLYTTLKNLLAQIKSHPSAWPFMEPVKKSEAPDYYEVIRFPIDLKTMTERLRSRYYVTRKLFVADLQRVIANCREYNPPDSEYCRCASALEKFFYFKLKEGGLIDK
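Titration-based screen in which CoA formation is detected via maleimide probe ThioGlo1 (50uM) turning fluorescent on thiol reaction; substrates H3(1-25) 75uM and acetyl-CoA 70uM, GCN5L2 20nM, 20 min incubation at room temperature.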
* marks the source's active call; other numbers are inactive results; u = inconclusive; x = no result given; [ ] = another dose, or the depositor's remark. Unless noted, calls follow the shape of the dose curve; as a rule, active = well fitted curve in the direction sought with a large enough effect; inconclusive = small, poorly fitted or top-dose-only effect, or another doubt; inactive = no such curve, though single readings can be large; an effect the other way counts as inactive or inconclusive. Potency is read from the fitted curve at half-maximal effect.

SMILES	Sfp PPTase inh	Epigenetic reg	KDM4E inh	NPSR antagonist	IMPase Li cell	KAT2A inh
CC1=C(C(=O)Nc2cccnc2)C(c2cccc(Br)c2)n2nc(SCc3ccccc3)nc2N1 (centres undefined)	x	3%	x	x	x	2%
COCCCNC(=O)CCc1nnc(Cc2ccc(-c3ccccc3)cc2)o1	7%	1%	13%	-2%	-1%	-3%
COC(=O)c1cc2sccc2n1CC(=O)Nc1cc(Cl)ccc1OC	x	1%	x	x	x	4%
CS(=O)(=O)c1ccc(C(=O)OCC(=O)NC(=O)C2CCCCC2)cc1[N+](=O)[O-]	25µM*	u	1%	-41%	15%	-1%
C=CC(C)(O)CC1[C@@]2(C)CCCC(C)(C)C2CC[C@]1(C)O (some centres undefined)	18%	0%	5%	x	-7%	x
O=C(O)Cc1sc(-c2ccccc2Cl)nc1-c1ccccc1	15%	-6%	u	-47%	5µM*	-3%
C=CCOc1ccc(C(=O)/C=C2/C(=O)Nc3ccccc32)cc1	13%	x	x	x	x	-3%
C[C@@H]1CC[C@H]2C(=O)N3[C@@H](CC[C@@H](C)[C@@H]3c3ccc(Br)cc3)C(=O)N2[C@@H]1c1ccc(Br)cc1	-3%	1%[10.1 µM]	x	x	x	x
CCN1C(=O)/C(=C2/Sc3ccccc3N2CC)SC1=S	-4%	x	x	x	x	-6%
CCc1ccc2c(O)c3c(cc2c1C(=O)OC)C(=O)c1c(O)ccc(O)c1C3=O	-27%	0%	2.8µM*	x	23%	-6%
O=C(O)Cn1c2c(c3ccccc31)CSc1ccc(Cl)cc1-2	20µM*	x	x	x	x	u
CC1(C)Cc2c(c(N3CCOCC3)nc3sc(C(=O)Nc4ccc(Cl)cc4)c(N)c23)CO1	32µM*	-1%	x	x	x	-6%
O=C1c2cccc3c([N+](=O)[O-])ccc(c23)C(=O)N1c1ccccn1	9%	1%	1%	u	41%[38.3 µM]	0%
CCOC(=O)c1c(C)nc(C)c(C(=O)OCC)c1-c1ccco1	-6%	0%	-12%	6%	x	-1%
COc1c(C2=CC(=O)N(C)C2=O)c2c(n1C)C(=O)c1ccccc1C2=O	25µM*	0%	-16%	x	24%	x
Cc1ccc(Cl)cc1-n1ncc2c(Nc3cccc(C)c3C)ncnc21	x	7%	x	x	x	-2%
COCCSc1ccccc1C(=O)NCCc1ccccc1	56µM*	0%	6%	-3%	5%	25%
Cc1cc(NC(=O)CSCC(=O)N(c2cccc(Cl)c2)C(C(=O)NC2CCCCC2)c2ccc(O)c(O)c2)no1 (centres undefined)	-9%	0%	10µM*	-18%	-7%	-1%
COc1cc(SC#N)ccc1N=Cc1c(C)[nH]n(-c2ccc(C)c(C)c2)c1=O	0%	0%	1%	5µM*	2%	-1%
CCC1(C)Cc2nc3[nH]c(=S)n(-c4ccc(C)cc4)c(=O)c3cc2CO1 (centres undefined)	16%	-2%	-1%	-28%	8.9µM*	-8%
O=C1Nc2ccccc2/C1=N\N=C\C1=C(N2CCOCC2)C(=C\c2ccccc2)/CC1	32µM*	4%	2%	u	5%[38.3 µM]	63%
CC(=O)N1CCN(C(=S)c2ccc(N(C)C)cc2)CC1	35µM*	0%	-4%	-11%[46.1 µM]	u	-3%
COc1ccc(/C=C2/Sc3ccc(C(=O)NCCCN4CCOCC4)cc3NC2=O)cc1OC	-3%	x	x	x	x	-12%
CC1=NOC(=O)/C1=C\c1ccc(-c2ccc(Br)cc2C(=O)O)o1	u	-2%	u	16%	x	u
CCOC(=O)c1c(NC(=O)C(=O)N/N=C/c2ccccc2O)sc2c1CCCCC2	4%	6%	32µM*	16%	0%	52%
Cc1c(CC(=O)N2CCN(C(=O)C3COc4ccccc4O3)CC2)c(=O)oc2cc(O)ccc12 (centres undefined)	13%	x	x	x	x	28µM*
CCCCCCCCCCOC(=O)Cn1c(COc2ccccc2C)[n+](C)c2ccccc21	45µM*	x	x	x	x	-3%
CCOc1ccc(Cl)cc1/C=C1/C(=O)ON=C1C	50µM*	x	x	x	x	-14%
NCCNC(=O)c1ccc(Cl)cn1	u	x	x	x	x	1%
